Assay [1] deals with MCC-13. Kind of assay: qHTS assay to identify novel small-molecules to repurpose for Merkel cell carcinoma treatment (AID 1296009). Further: nearly all actives have a fitted effect of over 60% in size. The note with it: MCC and control cell lines, CellTiter-Glo viability, 72 h; series mostly up to 46 µM. Put shortly:
(§1)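 Dose-response viability screen; 72 hr exposure at 37 degree celsius; CellTiter-Glo added, 10 min room temperature, luminescence read; RLUs scaled between no-cell and DMSO wells.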

In assay [2] the test system is MCC-26. The assay is described as above. The note with it: MCC and control cell lines, CellTiter-Glo viability, 72 h; series mostly up to 46 µM. In short, it runs like this:
as §1
A general note: In ATP-based viability assays light output follows the ATP content of the culture.

Assay [3] deals with MKL-1. The description is as above. The note with it: MCC and control cell lines, CellTiter-Glo viability, 72 h; series mostly up to 46 µM. In short, it runs like this: as §1
The test system of assay [4] is MKL-2. The assay is described as above. The note with it: MCC and control cell lines, CellTiter-Glo viability, 72 h; series mostly up to 46 µM. In short, it runs like this:
as §1

Assay [5] has as its system UISO. Described as above. The conditions noted are these: MCC and control cell lines, CellTiter-Glo viability, 72 h; series mostly up to 46 µM. In short, it runs like this:
as §1

Assay [6] relates to WaGa. The description is as above. The conditions noted are these: MCC and control cell lines, CellTiter-Glo viability, 72 h; series mostly up to 46 µM. Put shortly:
as §1

The subject of assay [7] is C33A. The assay can be described thus: Primary qHTS to identify gynecologic anti-cancer compounds using libraries of approved drugs and bioactive compounds (AID 1345084). Further: nearly all actives have a fitted effect of over 55% in size. The note with it: Gynecologic cancer cell panel viability, ATPlite luminescence, 48 h; series mostly up to 57.5 µM. In short, it runs like this:
(§2)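 Five-concentration response, 48 h; readout is ATP-driven luciferase luminescence.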
(In general: Quantitative high-throughput screening tests each substance at several concentrations.)

In assay [8] the test system is CAOV3. The assay is described as above. The note with it: Gynecologic cancer cell panel viability, ATPlite luminescence, 48 h; series mostly up to 57.5 µM. In short, it runs like this: as §2
The test system of assay [9] is CASKI. Described as above. The note with it: Gynecologic cancer cell panel viability, ATPlite luminescence, 48 h; series mostly up to 57.5 µM. In short, it runs like this:
as §2

The test system of assay [10] is Es-2. The assay is described as above. The conditions noted are these: Gynecologic cancer cell panel viability, ATPlite luminescence, 48 h; series mostly up to 57.5 µM. In short, it runs like this:
as §2

The test system of assay [11] is HeLa. The assay is described as above. The conditions noted are these: Gynecologic cancer cell panel viability, ATPlite luminescence, 48 h; series mostly up to 57.5 µM. Put shortly:
as §2

In assay [12] the test system is Hek293T. The assay is described as above. The note with it: Gynecologic cancer cell panel viability, ATPlite luminescence, 48 h, control line for the selectivity index; series mostly up to 57.5 µM. In short, it runs like this: as §2
Assay [13] deals with JEG-3. The description is as above. The note with it: Gynecologic cancer cell panel viability, ATPlite luminescence, 48 h; series mostly up to 57.5 µM. In short, it runs like this: as §2
Assay [14] concerns OV90. The description is as above. The note with it: Gynecologic cancer cell panel viability, ATPlite luminescence, 48 h; series mostly up to 57.5 µM. Put shortly:
as §2

The subject of assay [15] is PA-1. Described as above. The conditions noted are these: Gynecologic cancer cell panel viability, ATPlite luminescence, 48 h; series mostly up to 57.5 µM. In short, it runs like this: as §2
Assay [16] relates to SKOV3. Described as above. The note with it: Gynecologic cancer cell panel viability, ATPlite luminescence, 48 h; series mostly up to 57.5 µM. In short, it runs like this: as §2
Assay [17] concerns Tov-21-G. The description is as above. The note with it: Gynecologic cancer cell panel viability, ATPlite luminescence, 48 h; series mostly up to 57.5 µM. In short, it runs like this: as §2
The subject of assay [18] is Tov112D. Described as above. The note with it: Gynecologic cancer cell panel viability, ATPlite luminescence, 48 h; series mostly up to 57.5 µM. In short, it runs like this: as §2

Inconclusive results are not listed. Values without a mark were called inactive. Calls of active or inactive are those of the source. The call rests on the fitted dose curve; in most records, active means well fitted curve in the direction sought with a large enough effect; inconclusive means small, poorly fitted or top-dose-only effect, or another doubt; inactive means no such curve, though single readings can be large; an effect the other way counts as inactive or inconclusive.
Potency means the concentration at half of the fitted maximal effect.

`O=C(Nc1cccc(C(F)(F)F)c1)Nc1cc(S(=O)(=O)NC2CC2)ccc1-c1ccsc1`: the Potency result in assay [1], in [2], in [3], in assay [4], in assay [5] and in assay [6] was “inactive” in each case. Moreover, the Potency entry in assay [7], in [8], in assay [9], in assay [10], in [11] and in [12] was “inactive” each time. Further, the Potency result in assay [13], in assay [14], in assay [15], in [16], in assay [17] and in [18] was “inactive” throughout.
For the compound `CC=C1C2C=C(C)CC1(N)c1ccc(=O)[nH]c1C2` (stereo unspecified), the Potency result in [1], in assay [2], in assay [3], in [4], in assay [5] and in assay [6] was “inactive” in each case.
For `CC1(C)[C@H]2CC[C@]3(C)[C@@H](C(=O)C=C4[C@@H]5C[C@@](C)(C(=O)O)CC[C@]5(C)CC[C@]43C)[C@@]2(C)CC[C@@H]1O`, the Potency entry in assay [1], in [2], in assay [3], in assay [4], in assay [5] and in assay [6] was “inactive” each time.
`OC[C@H]1O[C@@H](OCCc2ccc(O)cc2)[C@H](O)[C@@H](O)[C@H]1O`: the Potency result in assay [1], in assay [2], in assay [3], in [4], in assay [5] and in assay [6] was “inactive” in each case. Further, the Potency entry in [7], in assay [9], in assay [10], in assay [11], in assay [12] and in [13] was “inactive” throughout. Also, the Potency entry in [14], in assay [15], in assay [16], in [17] and in assay [18] was “inactive” throughout.
As to `O=[N+]([O-])c1ccc(Nc2ccccc2-c2ccccc2)c2nonc12`, the Potency result in [1], in assay [2], in assay [3], in assay [4], in assay [5] and in assay [6] was “inactive” in each case.
Turning to `CN(C)CC[C@H](CSc1ccccc1)Nc1ccc(S(=O)(=O)NC(=O)c2ccc(N3CCN(Cc4ccccc4-c4ccc(Cl)cc4)CC3)cc2)cc1[N+](=O)[O-]`, the Potency result in [1] and in assay [2] was “inactive” in each case. In addition, the figures for the Potency in [3], in [4] and in assay [6] were 1.18 µM (active), 0.235 µM (active) and 0.264 µM (active), respectively.
As for `COc1nccc(-c2c(-c3ccc(F)cc3)ncn2C2CCNCC2)n1`, the Potency entry in [1], in assay [2], in assay [3], in [4], in assay [5] and in [6] was “inactive” in each case. Also, the Potency result in assay [7], in assay [8], in assay [9], in assay [10], in [11] and in assay [12] was “inactive” throughout. In addition, the Potency entry in assay [13], in assay [16] and in assay [18] was “inactive” each time.
Consider `CC[C@@H]([C@H](C)O)n1ncn(-c2ccc(N3CCN(c4ccc(OCC5CO[C@@](Cn6cncn6)(c6ccc(F)cc6F)C5)cc4)CC3)cc2)c1=O` (stereo partly specified), for which the Potency entry in [1], in assay [2], in assay [3], in assay [4], in assay [5] and in assay [6] was “inactive” in each case.
Take `C[C@@H](NC(=O)c1ncnc(N)c1Cl)c1ncc(C(=O)Nc2cc(C(F)(F)F)c(Cl)cn2)s1`: the Potency result in assay [1], in assay [2], in assay [3], in assay [4], in assay [5] and in assay [6] was “inactive” in each case. In addition, the Potency result in assay [7], in assay [9], in assay [10], in assay [11], in assay [12] and in assay [13] was “inactive” each time. Also, the Potency entry in assay [15] and in assay [18] was “inactive” in each case. In addition, the Potency in assay [14] is 10 µM (active).
Consider `Cc1ccc2c(c1)c1c(n2CCc2ccc(C)nc2)CCN(C)C1`, for which the Potency entry in assay [1], in assay [2], in assay [3], in [4], in assay [5] and in assay [6] was “inactive” in each case. Also, the Potency entry in assay [11], in [13] and in assay [14] was “inactive” each time.
In the case of `N#Cc1ccc(Oc2ccc3c(c2)COB3O)cc1`, the Potency entry in [1], in [2], in [3], in assay [4], in assay [5] and in assay [6] was “inactive” throughout. Further, the Potency entry in assay [7], in [8], in assay [9], in [10], in assay [12] and in assay [13] was “inactive” in each case. Also, the Potency entry in assay [14], in [15], in [16], in assay [17] and in assay [18] was “inactive” each time.
As to `OCCn1cc(-c2ccc3c(c2)CCC3=NO)c(-c2ccncc2)n1`, the Potency entry in assay [1], in assay [2], in [3], in [4], in assay [5] and in assay [6] was “inactive” in each case.
`Cc1cc(C(C)Nc2ccccc2)c2nc(N3CCOCC3)cc(=O)n2c1` (stereo unspecified): the Potency result in assay [1], in [2], in [3], in assay [4], in assay [5] and in assay [6] was “inactive” each time. The Potency result in assay [7], in assay [10], in assay [11], in assay [12], in assay [13] and in assay [14] was “inactive” each time. Also, the Potency entry in [15], in [16], in assay [17] and in assay [18] was “inactive” throughout.
Consider `CC[C@H](C)C(=O)O[C@H]1C[C@H](O)C=C2C=C[C@H](C)[C@H](CC[C@@H](O)C[C@@H](O)CC(=O)O)[C@H]21`, for which the Potency entry in assay [1], in assay [2], in assay [3], in assay [4], in [5] and in [6] was “inactive” each time.
Turning to `CNc1nc(Nc2ccc(C(=O)N3CCOCC3)cc2OC)ncc1Cl`, the Potency result in assay [1], in [2], in [3], in assay [4], in [5] and in assay [6] was “inactive” in each case. Further, the Potency entry in assay [7], in assay [9], in [10], in [11], in assay [12] and in assay [15] was “inactive” in each case. The Potency result in assay [16], in assay [17] and in assay [18] was “inactive” in each case.
For `CC1=C[C@@H]2[C@@H]([C@@H](O)C[C@@]3(C)[C@H]2C[C@@H](C)[C@]3(O)C(=O)CO)[C@@]2(C)Cc3cnn(-c4ccccc4)c3C=C12`, the Potency result in [1], in [2], in [3], in assay [4], in [5] and in assay [6] was “inactive” in each case. The Potency result in assay [9] is “inactive”.
Consider `CC(C)C[C@@H](C(=O)N[C@H](C(=O)OC1CCCC1)c1ccccc1)[C@H](O)C(=O)NO`, for which the Potency result in assay [1], in assay [2] and in assay [3] was “inactive” throughout. The Potency in assay [4] is 23.5 µM (active); in assay [6], 7.43 µM (active).
As to `CC(C)C[C@@H](N)[C@H](O)C(=O)N[C@H](C(=O)N[C@H](C(=O)N[C@@H](CC(=O)O)C(=O)O)C(C)C)C(C)C`, the Potency entry in assay [1], in [2], in assay [3], in [4], in assay [5] and in assay [6] was “inactive” throughout.

(Values after PubChem BioAssay (NCATS).)
